Source: the supplement of paper PMC4466140

Target: AgAbp1
Assay: SPOT peptide array binding signal intensity (averaged, normalized) (arbitrary units (background-subtracted, floor 0; scale differs between SH3 domains)); higher = stronger binding of the SH3 domain to the peptide
Method in brief: (§1)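 To measure binding, SH3 domains from four yeast species were fused to GST, expressed in E. coli BL21(DE3) and purified on glutathione Sepharose. Each domain was incubated at 10 μg/ml overnight at 4°C on cellulose membranes with synthetic 15-mer peptides whose cysteines were replaced by serines. Anti-GST antibody, an HRP anti-mouse secondary and luminol were used for detection, and images were quantified with Genespotter. Reported binding signal is normalized, background-subtracted spot intensity averaged over replicates, in arbitrary units that differ between domains.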

Row | Binder | SPOT peptide array binding signal intensity
1 | STPQTMRQAPKRPDA | ≤ 0

Target: AgBbc1
Assay: as above
Method in brief: as §1

Row | Binder | SPOT peptide array binding signal intensity
2 | STPQTMRQAPKRPDA | 206

Target: AgBem1-D1
Assay: as above
Method in brief: as §1

Row | Binder | SPOT peptide array binding signal intensity
3 | STPQTMRQAPKRPDA | 540

Target: AgBzz1-D1
Assay: as above
Method in brief: as §1

Row | Binder | SPOT peptide array binding signal intensity
4 | STPQTMRQAPKRPDA | 10

Target: AgBzz1-D2
Assay: as above
Method in brief: as §1

Row | Binder | SPOT peptide array binding signal intensity
5 | STPQTMRQAPKRPDA | 20

Target: AgCyk3
Assay: as above
Method in brief: as §1

Row | Binder | SPOT peptide array binding signal intensity
6 | STPQTMRQAPKRPDA | ≤ 0

Target: AgFus1
Assay: as above
Method in brief: as §1

Row | Binder | SPOT peptide array binding signal intensity
7 | STPQTMRQAPKRPDA | 34.5

Target: AgHof1
Assay: as above
Method in brief: as §1

Row | Binder | SPOT peptide array binding signal intensity
8 | STPQTMRQAPKRPDA | 10.5

Target: AgHse1
Assay: as above
Method in brief: as §1

Row | Binder | SPOT peptide array binding signal intensity
9 | STPQTMRQAPKRPDA | 122

Target: AgLsb1
Assay: as above
Method in brief: as §1

Row | Binder | SPOT peptide array binding signal intensity
10 | STPQTMRQAPKRPDA | 6.5

Target: AgLsb4
Assay: as above
Method in brief: as §1

Row | Binder | SPOT peptide array binding signal intensity
11 | STPQTMRQAPKRPDA | ≤ 0

Target: AgMyo5
Assay: as above
Method in brief: as §1

Row | Binder | SPOT peptide array binding signal intensity
12 | STPQTMRQAPKRPDA | 6

Target: AgNbp2
Assay: as above
Method in brief: as §1

Row | Binder | SPOT peptide array binding signal intensity
13 | STPQTMRQAPKRPDA | 1030

Target: AgRvs167
Assay: as above
Method in brief: as §1

Row | Binder | SPOT peptide array binding signal intensity
14 | STPQTMRQAPKRPDA | 0.833

Target: AgSho1
Assay: as above
Method in brief: as §1

Row | Binder | SPOT peptide array binding signal intensity
15 | STPQTMRQAPKRPDA | 25

Target: AgSla1-D1-D2
Assay: as above
Method in brief: as §1

Row | Binder | SPOT peptide array binding signal intensity
16 | STPQTMRQAPKRPDA | 4

Target: AgSla1-D3
Assay: as above
Method in brief: as §1

Row | Binder | SPOT peptide array binding signal intensity
17 | STPQTMRQAPKRPDA | 0.5

Target: CaAbp1-D1
Assay: as above
Method in brief: as §1

Row | Binder | SPOT peptide array binding signal intensity
18 | STPQTMRQAPKRPDA | ≤ 0

Target: CaAbp1-D2
Assay: as above
Method in brief: as §1

Row | Binder | SPOT peptide array binding signal intensity
19 | STPQTMRQAPKRPDA | 13

Target: CaBbc1
Assay: as above
Method in brief: as §1

Row | Binder | SPOT peptide array binding signal intensity
20 | STPQTMRQAPKRPDA | 1170

Target: CaBem1-D1
Assay: as above
Method in brief: as §1

Row | Binder | SPOT peptide array binding signal intensity
21 | STPQTMRQAPKRPDA | 174

Target: CaBzz1-D1
Assay: as above
Method in brief: as §1

Row | Binder | SPOT peptide array binding signal intensity
22 | STPQTMRQAPKRPDA | 532

Target: CaBzz1-D2
Assay: as above
Method in brief: as §1

Row | Binder | SPOT peptide array binding signal intensity
23 | STPQTMRQAPKRPDA | 105

Target: CaCyk3
Assay: as above
Method in brief: as §1

Row | Binder | SPOT peptide array binding signal intensity
24 | STPQTMRQAPKRPDA | 29

Target: CaFus1
Assay: as above
Method in brief: as §1

Row | Binder | SPOT peptide array binding signal intensity
25 | STPQTMRQAPKRPDA | 202

Target: CaHof1
Assay: as above
Method in brief: as §1

Row | Binder | SPOT peptide array binding signal intensity
26 | STPQTMRQAPKRPDA | ≤ 0

Target: CaHse1
Assay: as above
Method in brief: as §1

Row | Binder | SPOT peptide array binding signal intensity
27 | STPQTMRQAPKRPDA | 83

Target: CaLsb1
Assay: as above
Method in brief: as §1

Row | Binder | SPOT peptide array binding signal intensity
28 | STPQTMRQAPKRPDA | 0.5

Target: CaLsb4
Assay: as above
Method in brief: as §1

Row | Binder | SPOT peptide array binding signal intensity
29 | STPQTMRQAPKRPDA | 283

Target: CaMyo5
Assay: as above
Method in brief: as §1

Row | Binder | SPOT peptide array binding signal intensity
30 | STPQTMRQAPKRPDA | 88

Target: CaNbp2
Assay: as above
Method in brief: as §1

Row | Binder | SPOT peptide array binding signal intensity
31 | STPQTMRQAPKRPDA | 653

Target: CaRvs167
Assay: as above
Method in brief: as §1

Row | Binder | SPOT peptide array binding signal intensity
32 | STPQTMRQAPKRPDA | 28.8

Target: CaRvs167-3
Assay: as above
Method in brief: as §1

Row | Binder | SPOT peptide array binding signal intensity
33 | STPQTMRQAPKRPDA | 1

Target: CaSho1
Assay: as above
Method in brief: as §1

Row | Binder | SPOT peptide array binding signal intensity
34 | STPQTMRQAPKRPDA | 100

Target: CaSla1-D1-D2
Assay: as above
Method in brief: as §1

Row | Binder | SPOT peptide array binding signal intensity
35 | STPQTMRQAPKRPDA | 198

Target: CaSla1-D3
Assay: as above
Method in brief: as §1

Row | Binder | SPOT peptide array binding signal intensity
36 | STPQTMRQAPKRPDA | 225

Target: ScAbp1
Assay: as above
Method in brief: as §1

Row | Binder | SPOT peptide array binding signal intensity
37 | STPQTMRQAPKRPDA | 2.5

Target: ScBbc1
Assay: as above
Method in brief: as §1

Row | Binder | SPOT peptide array binding signal intensity
38 | STPQTMRQAPKRPDA | 49.5

Target: ScBem1-D1
Assay: as above
Method in brief: as §1

Row | Binder | SPOT peptide array binding signal intensity
39 | STPQTMRQAPKRPDA | 8.5

Target: ScBzz1-D1
Assay: as above
Method in brief: as §1

Row | Binder | SPOT peptide array binding signal intensity
40 | STPQTMRQAPKRPDA | 3

Target: ScBzz1-D2
Assay: as above
Method in brief: as §1

Row | Binder | SPOT peptide array binding signal intensity
41 | STPQTMRQAPKRPDA | 26

Target: ScCyk3
Assay: as above
Method in brief: as §1

Row | Binder | SPOT peptide array binding signal intensity
42 | STPQTMRQAPKRPDA | ≤ 0

Target: ScFus1
Assay: as above
Method in brief: as §1

Row | Binder | SPOT peptide array binding signal intensity
43 | STPQTMRQAPKRPDA | 39

Target: ScHof1
Assay: as above
Method in brief: as §1

Row | Binder | SPOT peptide array binding signal intensity
44 | STPQTMRQAPKRPDA | ≤ 0

Target: ScHse1
Assay: as above
Method in brief: as §1

Row | Binder | SPOT peptide array binding signal intensity
45 | STPQTMRQAPKRPDA | 72

Target: ScLsb1
Assay: as above
Method in brief: as §1

Row | Binder | SPOT peptide array binding signal intensity
46 | STPQTMRQAPKRPDA | 5.5

Target: ScLsb2
Assay: as above
Method in brief: as §1

Row | Binder | SPOT peptide array binding signal intensity
47 | STPQTMRQAPKRPDA | 5

Target: ScLsb3
Assay: as above
Method in brief: as §1

Row | Binder | SPOT peptide array binding signal intensity
48 | STPQTMRQAPKRPDA | 300

Target: ScLsb4
Assay: as above
Method in brief: as §1

Row | Binder | SPOT peptide array binding signal intensity
49 | STPQTMRQAPKRPDA | 35

Target: ScMyo3
Assay: as above
Method in brief: as §1

Row | Binder | SPOT peptide array binding signal intensity
50 | STPQTMRQAPKRPDA | 196

Target: ScMyo5
Assay: as above
Method in brief: as §1

Row | Binder | SPOT peptide array binding signal intensity
51 | STPQTMRQAPKRPDA | 72.5

Target: ScNbp2
Assay: as above
Method in brief: as §1

Row | Binder | SPOT peptide array binding signal intensity
52 | STPQTMRQAPKRPDA | 2290

Target: ScPex13
Assay: as above
Method in brief: as §1

Row | Binder | SPOT peptide array binding signal intensity
53 | STPQTMRQAPKRPDA | 339

Target: ScRvs167
Assay: as above
Method in brief: as §1

Row | Binder | SPOT peptide array binding signal intensity
54 | STPQTMRQAPKRPDA | 39.7

Target: ScSho1
Assay: as above
Method in brief: as §1

Row | Binder | SPOT peptide array binding signal intensity
55 | STPQTMRQAPKRPDA | 171

Target: ScSla1-D1-D2
Assay: as above
Method in brief: as §1

Row | Binder | SPOT peptide array binding signal intensity
56 | STPQTMRQAPKRPDA | 736

Target: ScSla1-D3
Assay: as above
Method in brief: as §1

Row | Binder | SPOT peptide array binding signal intensity
57 | STPQTMRQAPKRPDA | 540

Target: SpAbp1-D1
Assay: as above
Method in brief: as §1

Row | Binder | SPOT peptide array binding signal intensity
58 | STPQTMRQAPKRPDA | ≤ 0

Target: SpBbc1
Assay: as above
Method in brief: as §1

Row | Binder | SPOT peptide array binding signal intensity
59 | STPQTMRQAPKRPDA | 5

Target: SpBzz1-D1
Assay: as above
Method in brief: as §1

Row | Binder | SPOT peptide array binding signal intensity
60 | STPQTMRQAPKRPDA | 116

Target: SpBzz1-D2
Assay: as above
Method in brief: as §1

Row | Binder | SPOT peptide array binding signal intensity
61 | STPQTMRQAPKRPDA | 11

Target: SpCyk3
Assay: as above
Method in brief: as §1

Row | Binder | SPOT peptide array binding signal intensity
62 | STPQTMRQAPKRPDA | 6

Target: SpHof1
Assay: as above
Method in brief: as §1

Row | Binder | SPOT peptide array binding signal intensity
63 | STPQTMRQAPKRPDA | 25

Target: SpHof1-2
Assay: as above
Method in brief: as §1

Row | Binder | SPOT peptide array binding signal intensity
64 | STPQTMRQAPKRPDA | 38.8

Target: SpHof1-3
Assay: as above
Method in brief: as §1

Row | Binder | SPOT peptide array binding signal intensity
65 | STPQTMRQAPKRPDA | ≤ 0

Target: SpHse1
Assay: as above
Method in brief: as §1

Row | Binder | SPOT peptide array binding signal intensity
66 | STPQTMRQAPKRPDA | 190

Target: SpLsb1
Assay: as above
Method in brief: as §1

Row | Binder | SPOT peptide array binding signal intensity
67 | STPQTMRQAPKRPDA | ≤ 0

Target: SpLsb4
Assay: as above
Method in brief: as §1

Row | Binder | SPOT peptide array binding signal intensity
68 | STPQTMRQAPKRPDA | 384

Target: SpMyo1
Assay: as above
Method in brief: as §1

Row | Binder | SPOT peptide array binding signal intensity
69 | STPQTMRQAPKRPDA | 325

Target: SpNbp2
Assay: as above
Method in brief: as §1

Row | Binder | SPOT peptide array binding signal intensity
70 | STPQTMRQAPKRPDA | 266

Target: SpPex13
Assay: as above
Method in brief: as §1

Row | Binder | SPOT peptide array binding signal intensity
71 | STPQTMRQAPKRPDA | 51

Target: SpRvs167
Assay: as above
Method in brief: as §1

Row | Binder | SPOT peptide array binding signal intensity
72 | STPQTMRQAPKRPDA | 25.8

Target: SpSla1-D1-D2
Assay: as above
Method in brief: as §1

Row | Binder | SPOT peptide array binding signal intensity
73 | STPQTMRQAPKRPDA | 1.5

Target: SpSla1-D3
Assay: as above
Method in brief: as §1

Row | Binder | SPOT peptide array binding signal intensity
74 | STPQTMRQAPKRPDA | 182
